Experimental data reported in PubChem BioAssay (NCATS).
Results filed as inconclusive are left out. Where a call stands in place of a potency, no number is given. Calls of active or inactive are those of the source. The call rests on the fitted dose curve; in most records, active means well fitted cell-killing curve with a large enough effect; inconclusive means small, poorly fitted or top-dose-only effect, or effect the other way; inactive means no such curve, though single readings can be large or run the other way.

Test: Quantitative High-Throughput drug screen in 47 multiple myeloma cell lines against the NCATS MIPE library collection: Karpas620_DSMZ cell viability assay (AID 1918959); further: nearly all actives have a fitted effect of over 30% in size
Settings: Karpas620 myeloma viability, CellTiter-Glo ATP luminescence, 48 h; series mostly up to 45.8 µM
In short: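 Steps: seed 500 cells per well; pin-transfer MIPE 4.0 library; incubate 48 h at 37C, 5% CO2, humidified; add CellTiter-Glo, 5 min room temperature; read luminescence.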
Potency means the concentration at half of the fitted maximal effect.

SMILES	Potency
O=C(NCCCCN1CCOCC1)c1cc2ccccc2o1	inactive
CCC[C@H](N[C@@H](C)C(=O)N1[C@@H]2CCCC[C@H]2C[C@H]1C(=O)O)C(=O)OCC	inactive
C[C@@H](O[C@H]1OCCN(Cc2n[nH]c(=O)[nH]2)[C@@H]1c1ccc(F)cc1)c1cc(C(F)(F)F)cc(C(F)(F)F)c1	7.43 µM (active)
C#CCN(C)CC1=Cc2ccccc2Oc2ccccc21	inactive
COc1ccc(C=CC(=O)Nc2ccccc2C(=O)O)cc1OC	inactive
NC[C@H]1O[C@H](O[C@@H]2[C@@H](O)[C@@H](O[C@H]3O[C@H](CO)[C@@H](O)[C@H](N)[C@@H]3O)[C@H](N)C[C@@H]2N)[C@H](O)[C@@H](O)[C@H]1O	inactive
Cn1c(=O)c(Oc2ccc(F)cc2F)cc2cnc(NC3CCOCC3)nc21	inactive
CN1CC(=O)NC1=NC(=O)Nc1cccc(Cl)c1	5.26 µM (active)
CCCCC(C)(C)[C@H](O)C=C[C@H]1[C@H](O)CC(=O)[C@H]1CC=CCCCC(=O)O	inactive
O=C(O)Cc1cccc(OCCCN(Cc2cccc(C(F)(F)F)c2Cl)CC(c2ccccc2)c2ccccc2)c1	inactive
CCNC(=O)Nc1ccc(Oc2ncnc(N)c2C=NOC)cc1Cl	4.69 µM (active)
COc1cc2nccc(Oc3ccc(NC(=O)Nc4ccc(F)cc4F)c(F)c3)c2cc1OC	inactive
CO[C@H]1C=CO[C@@]2(C)Oc3c(C)c(O)c4c(O)c(c(C=NN5CCN(C)CC5)c(O)c4c3C2=O)NC(=O)C(C)=CC=C[C@H](C)[C@H](O)[C@@H](C)[C@@H](O)[C@@H](C)[C@H](OC(C)=O)[C@H]1C	inactive
CC(C)c1c(C(=O)Nc2ccccc2)c(-c2ccccc2)c(-c2ccc(F)cc2)n1CC[C@H](O)C[C@@H](O)CC(=O)O	inactive
Cc1ccc(C2=Nc3ccc(Cl)cc3OC2)cc1	inactive
C[C@@H]1[C@H](C)CC[C@]2(C(=O)O)CC[C@]3(C)C(=CC[C@@H]4[C@@]5(C)CC[C@H](O)C(C)(C)[C@H]5CC[C@]43C)[C@@H]12	inactive
CN1C(=O)C[C@H](C(=O)N[C@@H](Cc2cnc[nH]2)C(=O)N2CCC[C@@H]2C(N)=O)NC1=O	inactive
C[C@]12C=CC(=O)C=C1CC[C@@H]1[C@@H]2[C@@H](O)C[C@@]2(C)[C@@H]1CC[C@]2(O)C(=O)CO	inactive
O=C(O)c1ccc(O)c2ncc(N3CCOCC3)cc12	18.7 µM (active)
O=c1cc(-c2ccc(O)c(O)c2)oc2cc(O)cc(O)c12	inactive
C[C@@H]1CC=CC=CC=CC=C[C@@H](O[C@@H]2O[C@H](C)[C@@H](O)[C@H](N)[C@H]2O)C[C@@H]2O[C@](O)(C[C@@H](O)C[C@@H]3O[C@@H]3C=CC(=O)O1)C[C@H](O)[C@@H]2C(=O)O	inactive
COc1ccc(-c2oc3c(CC=C(C)C)c(O)cc(O)c3c(=O)c2O)cc1	inactive
CO[C@H]1/C=C\O[C@@]2(C)Oc3c(C)c(O)c4c(O)c(c(C=NN5CCN(C6CCCC6)CC5)c(O)c4c3C2=O)NC(=O)C(C)=CC=C[C@H](C)[C@H](O)[C@@H](C)[C@@H](O)[C@@H](C)[C@H](OC(C)=O)[C@H]1C	0.264 µM (active)
